Source: PubChem BioAssay
An excerpt weighted towards active compounds, which were near 3.8% of everything screened.
NALP1 yeast inh – NALP1 inhibition | S. cerevisiae NALP1/ASC/caspase-1 growth, X-gal OD620, 72 h | inhibition, % at 10 µM | actives 0.61% (n = 280,000); in the data active = inhibition mostly above about 24%, no sharp cut-off; inactive = mostly below about 32%
HSF1 inh – HSF1 inhibition. NIH3T3-HGL HSE-luciferase, MG132-induced, luminescence 8 h; hits give low values. activity change, negative = inhibition, % at 7.5 µM (by protocol). actives 0.77% (n = 300,000). AID 2098;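 active = more than half of replicate wells show activity change below -50%, luminescence cut by over half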;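 note: luciferase reports HSF-1 transcriptional activity via heat shock element; 0% = median of DMSO wells and -100% = zero luminescence signal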
Hsp70 activator – transcriptional activators of Hsp70; HeLa Hsp70 promoter luciferase reporter, luminescence; scaled: vehicle 0, proteasome-inhibitor control 100%; activation, % at 10 µM; actives 0.04% (n = 200,000); AID 1203;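 active = activation above the mean across all tested compounds plus 3 SD, cutoff set per campaign, cut at about 5.5% in these data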;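 note: 100% = MG132 at 30 µM as the positive control and 0% = DMSO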
HSF1 activator – increases HSF-1 driven luciferase reporter signal; NIH3T3-HGL HSF-1 luciferase reporter, MG132, 8 h; 100% = twice DMSO control signal; activation, % at 9 µM; actives 1.7% (n = 300,000);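 active = mean replicate activation of at least 50% with a set share of replicates each reaching 50%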;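 note: 0% = median of the neutral control wells and 100% = twice that signal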
p-CIP stab down – lowers stability of the mouse p/CIP coactivator protein; Q05BA5; F442A p/CIP-EGFP cells, EGFP fluorescence, 16 h; decrease of EGFP signal, % at 10 µM; actives 0.01% (n = 290,000); AID 1984;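 active = EGFP signal decrease of at least 30% at 10 µM or well 3 SD below plate mean, unless failing retest; inactive = the rest, including hits failing retest or dose response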
HSP90 refold inh – HSP90 refolding inhibition in rabbit reticulocyte lysate | luciferase refolding luminescence, 3 h | inhibition, % at 5.6 µM | actives 0.91% (n = 290,000) | AID 1789;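 active = inhibition above the screen-wide mean plus 3 SD, computed separately per campaign, cut at about 16% in these data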;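 note: 0% = DMSO wells and 100% = 60 µM geldanamycin wells; inhibitors lower the luminescence because luciferase stays unfolded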
* = called active by the depositor.

`Cc1nc(-c2noc(-c3ccccc3Cl)n2)c(C(F)(F)F)o1` gave NALP1 yeast inh 28.4, HSF1 inh 31.0, HSF1 activator 29.0, p-CIP stab down -15.8 and HSP90 refold inh 4.1.
Screening CCN(CC)C(=O)c1sc(NC(=O)Cc2ccc(OC)cc2)c(C#N)c1C returned NALP1 yeast inh 42.6*, HSF1 inh -9.7, Hsp70 activator 0.0, HSF1 activator -12.0, p-CIP stab down -13.3 and HSP90 refold inh 1.6.
`Cc1ccn2c(C(=O)c3ccc(Cl)cc3)cnc2c1` gave NALP1 yeast inh -0.8, HSF1 inh -7.4, Hsp70 activator 1.0, HSF1 activator -18.3, p-CIP stab down 7.0 and HSP90 refold inh 22.2*.
For COC(=O)c1ccc(COc2ccccc2/C=C(\C#N)C(=O)Nc2c(C)cccc2C)cc1 the results were NALP1 yeast inh 17.8, HSF1 inh 126.3, Hsp70 activator -0.3, HSF1 activator 147.8*, p-CIP stab down 10.0 and HSP90 refold inh -1.0.
COc1cccc(NC(=S)N2CCCC2)c1 was read as NALP1 yeast inh 17.1, HSF1 inh 27.5, Hsp70 activator -0.3, HSF1 activator 57.1*, p-CIP stab down -6.0 and HSP90 refold inh -3.7.
For O=C(CS(=O)(=O)c1ccccc1)c1cc2cc(F)ccc2oc1=O the results were NALP1 yeast inh -9.5, HSF1 inh 240.4, HSF1 activator 325.4*, p-CIP stab down -4.9 and HSP90 refold inh -0.1.
Screening CC(=O)N1c2ccc(S(=O)(=O)N3CCCC3)cc2CC1C(=O)NCc1ccc(N(C)C)cc1 (stereo not drawn) returned NALP1 yeast inh 18.1, HSF1 inh 18.3, HSF1 activator 57.3*, p-CIP stab down 1.8 and HSP90 refold inh -1.2.
`Cc1cc2c(cc1S(=O)(=O)N1CCN(c3ccc(Cl)cc3)CC1)OCCN2C` gave NALP1 yeast inh -1.1, HSF1 inh 5.2, HSF1 activator 2.8, p-CIP stab down -2.5 and HSP90 refold inh -1.6.
Screening O=C(C=C=Nc1ccccc1)C(=O)N=C=Cc1ccccc1 returned NALP1 yeast inh -7.0, HSF1 inh 170.1, HSF1 activator 223.7*, p-CIP stab down -12.3 and HSP90 refold inh 4.0.
CC(=O)NC(=S)Nc1ccc(NC(=O)COc2ccc(Cl)cc2)cc1 was read as NALP1 yeast inh 1.8, HSF1 inh 32.1, Hsp70 activator -0.3, HSF1 activator 64.4*, p-CIP stab down -5.6 and HSP90 refold inh -1.0.
Screening CC(=O)N/C(=C/c1ccc2c(c1)OCO2)C(=O)NCc1ccccc1 returned NALP1 yeast inh 5.4, HSF1 inh -2.1, Hsp70 activator -0.1, HSF1 activator 8.8, p-CIP stab down -5.8 and HSP90 refold inh -3.4.
Cc1ccc(NC(=O)CCNC(=O)c2ccc(Cl)cc2)nc1 was read as NALP1 yeast inh 21.8, HSF1 inh 18.9, HSF1 activator 38.7, p-CIP stab down 3.0 and HSP90 refold inh 0.0.
CCC1CSC(Nc2ccc(C(=O)/C=C/c3ccc(Oc4ccccc4)cc3)cc2)=N1 (stereo not drawn) was read as NALP1 yeast inh 40.9, HSF1 inh 14.4, Hsp70 activator -0.3, HSF1 activator 14.4, p-CIP stab down -4.5 and HSP90 refold inh 2.3.
Screening CCOC(=O)c1csc(NC(=O)c2ccc(N3C(=O)CCC3=O)cc2)n1 returned NALP1 yeast inh 16.7, HSF1 inh -7.9, Hsp70 activator -0.3, HSF1 activator 1.2, p-CIP stab down 1.9 and HSP90 refold inh 8.4.
COc1nc(-c2ccccc2)nc(-c2ccccc2)c1C was read as HSF1 inh -3.5 and HSF1 activator -6.3.
Cc1cc(C)n2nc(N)c(N=Nc3ccc(Cl)cc3)c2n1 was read as NALP1 yeast inh 27.5, HSF1 inh -12.1, Hsp70 activator -0.2, HSF1 activator 4.5, p-CIP stab down -7.1 and HSP90 refold inh 4.2.
Screening Cc1cc(C(=O)COc2ccccc2Cl)c(C)n1-c1ccc2c(c1)OCO2 returned NALP1 yeast inh 40.0, HSF1 inh 16.0, Hsp70 activator -0.2, HSF1 activator 43.9, p-CIP stab down 11.5 and HSP90 refold inh 0.2.
`COc1ccc(CCNCc2ccc(OCC(=O)N3CCCCC3)c(OC)c2)cc1OC` gave NALP1 yeast inh 34.3*, HSF1 inh -9.1, Hsp70 activator -0.1, HSF1 activator -19.5, p-CIP stab down -0.3 and HSP90 refold inh 1.9.
Cc1occc1C(=O)Nc1ccc(OCc2ccccc2)cc1 was read as NALP1 yeast inh -7.1, HSF1 inh 38.7, Hsp70 activator 0.1, HSF1 activator 56.1*, p-CIP stab down 5.4 and HSP90 refold inh 1.6.
For COc1cccc2c1cc1c(=O)n(CC(=O)NCc3ccccn3)nc(C)n12 the results were NALP1 yeast inh -19.1, HSF1 inh 30.9, HSF1 activator 23.9, p-CIP stab down 0.0 and HSP90 refold inh 2.6.
Screening Cc1csc(NC(=O)Nc2cccc(Cl)c2)n1 returned NALP1 yeast inh -11.3, HSF1 inh 6.5, Hsp70 activator 0.4, HSF1 activator 55.4*, p-CIP stab down -16.3 and HSP90 refold inh 0.0.
`Cc1cccc(NC(=O)c2cc3ccccc3o2)c1` gave NALP1 yeast inh 10.2, HSF1 inh 44.5, Hsp70 activator 0.1, HSF1 activator 76.4*, p-CIP stab down -4.5 and HSP90 refold inh 6.0.
Screening NNC(=O)c1nn(-c2ccccc2)cc1O returned NALP1 yeast inh -10.0, HSF1 inh -55.5*, Hsp70 activator -0.3, HSF1 activator -55.9, p-CIP stab down -4.2 and HSP90 refold inh -3.8.
Screening Cc1ccc(Cl)cc1N1CCN(S(=O)(=O)c2cc3c(cc2C)NC(=O)CO3)CC1 returned NALP1 yeast inh 6.2, HSF1 inh 6.5, HSF1 activator 17.5, p-CIP stab down -2.3 and HSP90 refold inh -2.0.
Screening CCOC(=O)c1cnc2c(N=Nc3ccccc3)c(N)nn2c1N returned NALP1 yeast inh 3.7, HSF1 inh -15.5, Hsp70 activator 0.4, HSF1 activator -29.7, p-CIP stab down -1.7 and HSP90 refold inh 3.1.
For CCCCNC(=S)Nc1ccc([N+](=O)[O-])cc1 the results were NALP1 yeast inh 48.0, HSF1 inh 2.1, Hsp70 activator -0.3, HSF1 activator 17.5, p-CIP stab down -15.8 and HSP90 refold inh -4.5.
`O=C(CSc1nnc(SCc2ccc(Cl)cc2)s1)N/N=C/c1c(Cl)cccc1Cl` gave NALP1 yeast inh -0.3, HSF1 inh 27.6, Hsp70 activator 0.0, HSF1 activator 60.0*, p-CIP stab down 2.2 and HSP90 refold inh 1.4.
COc1cccc(N2CCN(C(=S)Nc3cc(C)cc(C)c3)CC2)c1 was read as NALP1 yeast inh -6.5, HSF1 inh -52.3*, Hsp70 activator 0.1, HSF1 activator -63.6, p-CIP stab down 17.6 and HSP90 refold inh 3.4.
